Experimental data reported in ChEMBL document CHEMBL3988442, “University of Dundee, Small-Polar-MMV Screening Library” (2021).
Out of some 67,000 compounds screened, about 300 (0.45%) showed an effect of 50% or more. The full list was thinned out, with strong results kept by preference.

What follows are compounds tested against Polyketide synthase Pks13 (Mycobacterium tuberculosis (strain ATCC 25618 / H37Rv)) (UniProt I6X8D2) (assay: Mycobacterium tuberculosis Polyketide synthase 13 Thioesterase (PKS13)). Details: 30 µM.
Polyketide synthase Pks13 (Mycobacterium tuberculosis (strain ATCC 25618 / H37Rv)), sequence (I6X8D2 whole entry): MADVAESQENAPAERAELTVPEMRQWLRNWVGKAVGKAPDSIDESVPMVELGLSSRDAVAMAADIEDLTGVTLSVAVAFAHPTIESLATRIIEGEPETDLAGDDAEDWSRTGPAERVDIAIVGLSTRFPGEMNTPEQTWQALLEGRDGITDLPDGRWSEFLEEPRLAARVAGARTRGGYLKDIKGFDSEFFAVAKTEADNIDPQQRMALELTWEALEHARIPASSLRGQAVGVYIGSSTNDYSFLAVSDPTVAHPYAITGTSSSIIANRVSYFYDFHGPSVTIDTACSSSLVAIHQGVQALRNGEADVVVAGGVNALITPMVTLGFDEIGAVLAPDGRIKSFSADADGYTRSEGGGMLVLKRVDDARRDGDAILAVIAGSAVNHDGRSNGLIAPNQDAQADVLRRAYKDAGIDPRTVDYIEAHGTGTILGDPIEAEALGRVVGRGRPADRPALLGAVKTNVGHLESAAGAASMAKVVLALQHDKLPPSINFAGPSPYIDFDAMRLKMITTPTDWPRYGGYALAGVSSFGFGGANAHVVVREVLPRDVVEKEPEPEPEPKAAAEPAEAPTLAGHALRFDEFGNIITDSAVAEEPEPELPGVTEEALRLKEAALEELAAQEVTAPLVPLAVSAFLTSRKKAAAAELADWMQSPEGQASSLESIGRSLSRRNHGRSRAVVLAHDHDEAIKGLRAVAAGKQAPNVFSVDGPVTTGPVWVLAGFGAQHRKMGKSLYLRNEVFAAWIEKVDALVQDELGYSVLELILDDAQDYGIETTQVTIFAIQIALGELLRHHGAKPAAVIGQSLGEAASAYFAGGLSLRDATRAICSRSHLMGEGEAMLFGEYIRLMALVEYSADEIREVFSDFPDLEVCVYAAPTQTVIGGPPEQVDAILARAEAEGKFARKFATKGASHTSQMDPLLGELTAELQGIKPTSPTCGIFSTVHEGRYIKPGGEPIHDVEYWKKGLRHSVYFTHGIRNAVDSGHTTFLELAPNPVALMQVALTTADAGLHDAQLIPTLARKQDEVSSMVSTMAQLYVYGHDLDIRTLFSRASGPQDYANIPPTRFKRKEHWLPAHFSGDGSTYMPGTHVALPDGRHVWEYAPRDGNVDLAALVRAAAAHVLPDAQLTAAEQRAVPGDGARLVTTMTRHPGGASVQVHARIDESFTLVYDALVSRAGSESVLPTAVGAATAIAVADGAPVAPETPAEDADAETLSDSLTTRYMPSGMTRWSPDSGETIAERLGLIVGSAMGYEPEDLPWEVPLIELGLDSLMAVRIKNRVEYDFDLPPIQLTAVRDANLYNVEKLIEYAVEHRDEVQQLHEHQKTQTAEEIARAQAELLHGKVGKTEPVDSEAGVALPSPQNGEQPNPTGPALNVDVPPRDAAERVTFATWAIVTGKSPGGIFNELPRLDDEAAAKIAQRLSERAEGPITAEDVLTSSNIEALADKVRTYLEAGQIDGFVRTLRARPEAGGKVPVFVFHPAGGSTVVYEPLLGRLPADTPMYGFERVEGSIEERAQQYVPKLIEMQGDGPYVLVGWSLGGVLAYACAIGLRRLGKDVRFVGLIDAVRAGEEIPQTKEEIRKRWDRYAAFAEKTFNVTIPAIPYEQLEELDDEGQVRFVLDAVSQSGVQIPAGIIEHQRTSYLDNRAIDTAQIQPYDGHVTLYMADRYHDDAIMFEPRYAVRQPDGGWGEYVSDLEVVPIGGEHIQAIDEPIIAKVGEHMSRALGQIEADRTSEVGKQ
Format: functional
Parameters: scale not given: in the data most compounds retested in dose-response had high values

Going from `Cc1cnc(N2CCC3(CCN(CC4CC4)C3=O)CC2)nc1` to `O=C1N(CC2CC2)CCC12CCN(c1ncccn1)CC2`, the Percent Effect falls from 71.3% to 2.59%.

First: COc1ccc(CN2CC[C@H]3CO[C@H](CNC(=O)N(C)C)[C@H]3C2)cc1
Second: CNC(=O)N1CC[C@@H]2CN(Cc3cccc(OC)c3)S(=O)(=O)[C@@H]2CC1
The Percent Effect of the first is higher: -14.2% for the first, -16.2% for the second.

Compared with `CCCn1c(N2CCCC(C)C2)nc2c(C)nn(C)c2c1=O` (centres undefined), `CCCn1c(N2CCCC2)nc2c(C)nn(C)c2c1=O` is higher in Percent Effect: 3.25% for the first, 67% for the second.

First: CCCn1c(N2CCCCC2)nc2c(C)nn(C)c2c1=O
Second: Cc1nn(C)c2c(=O)n(CC(=O)NC3CCCCC3)ccc12
The Percent Effect of the first is higher: 14% for the first, -9.58% for the second.

First: Cc1ccoc1-c1nnc(CN2CCOC(Cn3cccn3)C2)o1 (centres undefined)
Second: Cn1nccc1CCC(=O)N1CCOC(c2cnccn2)C1 (centres undefined)
The Percent Effect of the first is lower: -3.25% for the first, 4.28% for the second.

Going from `Cc1noc(C)c1C(=O)N1C[C@H]2CC[C@@H]1CN(c1cnccn1)C2` to `Cc1noc(C)c1C(=O)N1CCCCC1c1cc(C)n2ccnc2n1` (centres undefined), the Percent Effect rises from -13.5% to -1.89%.

Compared with `Cn1nccc1CCC(=O)N1CCCC(c2cnccn2)C1` (centres undefined), `Cn1nccc1CCC(=O)N1CCC(c2cnccn2)CC1` is lower in Percent Effect: 54.2% for the first, -6.75% for the second.

Compared with `COc1ccccc1N1CCC(CNS(=O)(=O)c2cccs2)C1` (centres undefined), `COc1ccccc1N1CCC(CNS(=O)(=O)c2cccc(C#N)c2)C1` (centres undefined) is lower in Percent Effect: 80.9% for the first, 50.9% for the second.

Compared with `COc1ccccc1N1CCC(CNCc2cccc(C#N)c2)C1` (centres undefined), `COc1ccccc1N1CCC(CNCc2ccc(C#N)cc2)C1` (centres undefined) is lower in Percent Effect: 14.1% for the first, -12.2% for the second.

First: COc1ccccc1N1CCC(CNS(=O)(=O)c2c(C)nn(C)c2C)C1 (centres undefined)
Second: COc1ccccc1N1CCC(CNCc2cccc(OC)c2OC)C1 (centres undefined)
The Percent Effect of the first is higher: 0.665% for the first, -8.68% for the second.

First: O=C([C@H]1CC[C@@H]2[C@@H](CCN2c2ncccn2)O1)N1CCCCO1
Second: O=C(NCCc1ccccc1)N1C[C@H]2C[C@H](C(=O)N3CCCC3)[C@@H](C1)O2
The Percent Effect of the first is higher: 4.55% for the first, -28.3% for the second.

Compared with `Cn1cnc(S(=O)(=O)N2CCO[C@H]3[C@H](OCC4CC4)CC[C@@H]32)c1`, `CC(C)CN1C(=O)CO[C@@H]2CN(C(=O)N3CCOCC3)C[C@H]21` is higher in Percent Effect: -28.3% for the first, -27.7% for the second.

Compared with `O=C(N1CCOCC1)[C@@]12CCO[C@@H]1CCN(CCN1CCCCC1)C2`, `CCOC(=O)[C@]12CCCN(Cc3nccs3)C[C@H]1CN(CC(C)C)C2` is higher in Percent Effect: -23.6% for the first, -5.86% for the second.

Compared with `COCCN1C[C@H]2CCN(C(=O)c3cc(C)on3)CC[C@H]2S1(=O)=O`, `CCC(=O)N1CCN(Cc2cnc(C)nc2)[C@H]2CS(=O)(=O)C[C@H]21` is higher in Percent Effect: -423% for the first, -6.93% for the second.

Compared with `CCS(=O)(=O)NC[C@]12COC[C@H]1CN(Cc1cc(C)on1)C2`, `Cc1noc(C)c1CN1CC[C@H]2C[C@H](c3ccncn3)O[C@@H]2C1` is higher in Percent Effect: -29.9% for the first, -14.6% for the second.

Going from `N#Cc1cccnc1N1CCCC(CO)(Cc2cccc(Cl)c2)C1` (centres undefined) to `N#Cc1cccnc1N1CCCC(CO)(Cc2ccc(F)cc2)C1` (centres undefined), the Percent Effect falls from 96.8% to -5.66%.

First: OCC1(Cc2cccc(Cl)c2)CCCN(c2ncccn2)C1 (centres undefined)
Second: Cn1ccc(C(=O)NCc2cccc(CN3CCCC3)c2)cc1=O
The Percent Effect of the first is lower: 20.3% for the first, 56.3% for the second.

Compared with `Cn1ccc(C(=O)NCc2ccc(CN3CCCC3)cc2)cc1=O`, `Cn1ccc(C(=O)NCc2ccc(CN3CCCCC3)cc2)cc1=O` is higher in Percent Effect: -2.41% for the first, 4.22% for the second.

Going from `Cn1ccc(C(=O)NCc2cccc(Cn3ccnc3)c2)cc1=O` to `Cn1ccc(C(=O)NCc2cccc(N3CCCCC3=O)c2)cc1=O`, the Percent Effect rises from -52% to 14.5%.

Compared with `Cn1ccc(C(=O)NCc2cccc(NC(=O)C3CCC3)c2)cc1=O`, `COCC1CCN(C(=O)c2cc(-c3ccco3)nc3c(Cl)cccc23)C1` (centres undefined) is lower in Percent Effect: 107% for the first, 66.3% for the second.

Compared with `Cc1cc(N2CCN(C(=O)[C@@H]3C[C@@H]4C=C[C@H]3C4)CC2)cc(C)n1`, `CN1CCN(Cc2nc3ccccc3[nH]2)[C@H]2CS(=O)(=O)C[C@H]21` is lower in Percent Effect: -10.7% for the first, -21.3% for the second.

First: CCc1nccn1CC(=O)N1C[C@H]2CC[C@@H]1CN(C(=O)N(C)C)C2
Second: Cc1cnc(N2C[C@@H]3[C@@H](C2)OCC(=O)N3CCN(C)C)nc1
The Percent Effect of the first is lower: -13.8% for the first, 3.47% for the second.

First: O=C(c1ccc(COc2ccccc2Cl)o1)N1N=CCC1(O)C(F)(F)F (centres undefined)
Second: O=C(c1ccc(COc2ccc(Cl)cc2)o1)N1N=CCC1(O)C(F)(F)F (centres undefined)
The Percent Effect of the first is lower: 37.5% for the first, 73.2% for the second.

First: Cc1cccc(OCc2ccc(C(=O)N3N=CCC3(O)C(F)(F)F)o2)c1 (centres undefined)
Second: O=C(c1cccnc1)N1CCN2C(=O)N(Cc3ccc(F)cc3)C[C@H]2C1
The Percent Effect of the first is higher: 45.3% for the first, 2.86% for the second.

Compared with `CC(C)N(C)C[C@H]1C[C@@H]2CN(Cc3ccco3)C[C@@H]2O1`, `O=C(c1cc(-c2ccco2)nc2c(Cl)cccc12)N1C[C@H]2CNC[C@H]2C1` is lower in Percent Effect: -28.7% for the first, -42.7% for the second.

Going from `Cc1cc(C2CCCCN2C(=O)c2cccn2C)nc2nccn12` (centres undefined) to `Cc1cc(C2CCCCN2C(=O)c2ccsc2)nc2nccn12` (centres undefined), the Percent Effect rises from 8.03% to 84.3%.

First: O=C(c1ccnnc1)N1C[C@H]2CCC[C@@H](OCc3cccnc3)[C@@H]2C1
Second: O=C(c1cc(-c2ccco2)nc2c(Cl)cccc12)N1CCS(=O)(=O)CC1
The Percent Effect of the first is higher: 8.09% for the first, -5.09% for the second.
